# Laboratory results taken from PubChem BioAssay (NCI).
# About 79,000 compounds went through this panel and 15% of them were active in at least one assay; those are over-represented in the sample as a whole. Unmarked numbers belong to inactive results. Activity calls are given as the source filed them. Rule as the data show it: active = growth inhibition above about 70%; inactive = the rest.
# Assays:
# [1] = NCI Yeast Anticancer Drug Screen. Data for the rad50 strain (AID 155);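 also: 0% = growth of vehicle-only cultures of the same strain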; details: S. cerevisiae rad50 strain growth inhibition; at 50.0 µM; hits give high values
# How it was run: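 A DNA repair-deficient yeast mutant serves as the test organism; compound-induced growth inhibition is calculated against vehicle-treated cells.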
# [2] = NCI Yeast Anticancer Drug Screen. Data for the mec2-1 strain (AID 157); details: S. cerevisiae mec2-1 strain, at 50.0 µM, hits give high values
# How it was run: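 Using mec2-1 yeast: add compound, measure growth, express inhibition versus vehicle-treated cultures.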
# [3] = NCI Yeast Anticancer Drug Screen. Data for the sgs1 mgt1 strain (AID 161);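 also: 0% = growth of cultures given vehicle only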; details: S. cerevisiae sgs1 mgt1 strain, at 50.0 µM, hits give high values
# How it was run: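 This yeast growth screen uses a strain with defined DNA-repair lesions; compound-treated growth is compared with vehicle-treated growth.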
# [4] = NCI Yeast Anticancer Drug Screen. Data for the cln2 rad14 strain (AID 165);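 also: 0% = growth equal to vehicle treated cultures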; details: S. cerevisiae cln2 rad14 strain, at 50.0 µM, hits give high values
# How it was run: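 Yeast strain cln2 rad14, bearing defects in cell cycle control and DNA repair, serves as the test system; values reflect growth inhibition compared with vehicle.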
# [5] = NCI Yeast Anticancer Drug Screen. Data for the bub3 strain (AID 167); details: S. cerevisiae bub3 mutant strain, at 50.0 µM, hits give high values
# How it was run: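 Inhibition values come from growth of compound-treated mutant yeast normalised to vehicle-treated controls.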
# [6] = NCI Yeast Anticancer Drug Screen. Data for the mlh1 rad18 strain (AID 175); details: S. cerevisiae mlh1 rad18 strain growth inhibition; at 50.0 µM; hits give high values
# How it was run: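 Steps: expose repair-defective yeast to compound; measure growth; express inhibition against vehicle-treated controls.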
SMILES,growth inhibition [1] [%],growth inhibition [2],growth inhibition [3] [%],growth inhibition [4] [%],growth inhibition [5] [%],growth inhibition [6]
c1ccc(CN2CCCNCC2)cc1,9.55,-1.4%,-0.25,-11.8,4.7,-0.05%
CCN(CC)CCOC(C)=O,8.25,-15.7%,-19.4,0.7,-11.1,-26.3%
Cc1cc(C)nc(NS(=O)(=O)c2ccc(NC(=O)c3ccncc3)cc2)n1,-7.75,-17.1%,3.05,9.55,-8.25,-17.1%
COc1ccccc1N/C(=C\C(=O)C(=O)NC12CC3CC(CC(C3)C1)C2)c1ccccc1,11.4,2.55%,8.65,2.25,3.75,14.2%
N#CC(=C1C=CC(=NOC(=O)c2ccccc2)C=C1)c1ccccc1,-0.75,1.2%,4.8,-5.75,-2.7,-6.85%
COC(=O)CC1C(OC)OC23CCC1C2(C)CCC1C3CCC2CC(OC3CCCCO3)CCC21C (stereo unspecified),19.1,1.15%,9.55,12.6,3.2,18.3%
CCOC(=O)C(Cc1ccccc1)NC(=O)c1[nH]cnc1/N=N/N(C)C (stereo unspecified),44,-44%,-29.4,-2.05,2.8,-22.3%
CC(O)CC(C)(C)O (stereo unspecified),28.1,13.1%,8.55,9.9,15.3,4.2%
CN(C)CCSc1nc2ccccc2o1,12.2,20.8%,27.7,21.1,16.9,32.9%
C(=N\c1oc(-c2ccccc2)nc1SCc1ccccc1)/c1ccccc1,2.75,11.2%,23.1,-19.8,7.3,25.9%
Nc1ccc(S(=O)(=O)Nc2cnc3c(Cl)cccc3n2)cc1,-11,4.2%,10.9,-39.5,32.2,-0.6%
CC(C)(C)[Si](C)(C)OCC1OC(n2cc(I)c(=O)[nH]c2=O)C(O[Si](C)(C)C(C)(C)C)C1O[Si](C)(C)C(C)(C)C (stereo unspecified),-19.2,-16%,-18.2,14.8,11.9,-33.5%
CSc1ccc(C(=O)C[n+]2cc3ccccc3cc2C)cc1,-34.4,-2.5%,-16.1,-26.6,2.75,0.7%
O=C(NC(CSC(=O)OCc1ccccc1)C(=O)Oc1ccc([N+](=O)[O-])cc1)OCc1ccccc1 (stereo unspecified),16.3,-7.4%,3.45,-23.8,-0.45,2.4%
O=C(O)c1c(F)c(F)c(C(=O)O)c(F)c1F,6.25,-15.8%,16.3,15.1,14.9,11.5%
O=C(O)c1ccccc1CC(Cc1ccc2c(c1)CCC2)C(=O)O (stereo unspecified),-7.55,-2.25%,-37,-5.15,-17.6,-6%
O=C(CN1C(=O)c2ccccc2C1=O)NC1(C(=O)O)CCCC1,-3.25,-14%,-27.9,-2.65,-30.8,-0.15%
O=C1c2cc(Cl)ccc2-c2cc(Cl)c(Cl)cc21,-0.8,-2.05%,10.4,-29.9,-3.45,26.6%
CCCCCCCCCCCC[N+]12CC[N+](C)(CC1)CC2,16.2,-24.4%,-10.7,-49,-27.6,-15.6%
Nc1ccnc2cc(Cl)ccc12,17.4,4.45%,3.3,2.6,-4.05,26.6%
NC(=O)N/N=C/c1ccncc1,-7.15,28.6%,-24.9,-7.05,8.6,7.45%

SMILES,growth inhibition [1] [%],growth inhibition [2],growth inhibition [3] [%],growth inhibition [4] [%],growth inhibition [5] [%],growth inhibition [6]
CCCCCCCCCCCCCCCCOc1ccc(OCCCCCCCCCCCCCCC)cc1,42.2,-8.2%,31.6,-24.7,5.35,-1.1%
CCOC(=O)C1C=NC([N+](=O)[O-])=C1Br (stereo unspecified),0.15,24.8%,13.4,-4.25,18.4,9.15%
CC(=O)OC1COC(Cl)C(OC(C)=O)C1OC(C)=O (stereo unspecified),-4.95,-2.9%,0.1,3.95,-8.95,1.75%
O=C(O)c1c[nH]c2cc(OCc3ccccc3)ccc2c1=O,-4.1,-44.4%,-45.5,-7.15,-21.1,7.75%
CCOC(=O)/C(Cc1nc2ccccc2[nH]c1=O)=N\O,-0.5,9.95%,5.65,50.4,-4.45,7.7%
Cc1cc(O)c(/C=N/c2nc(-c3ccc([N+](=O)[O-])cc3)cs2)c(=O)o1,58.1,20.9%,40.8,20.1,-7.7,74.1% (active)
COc1cc(CO)c(CC(=O)NCCCc2ccccc2)cc1OC,37.8,-44.5%,-12.5,-2.85,-14.2,-47.5%
CCOC(=O)C1C(c2cc(OC)c(OC)c(OC)c2)c2cc3c(cc2OC1(C)N1CCCC1)OCO3 (stereo unspecified),7.15,-0.45%,-12.3,20.5,1.55,22.1%
CC1Cc2c([nH]c(=O)n(C)c2=O)O1 (stereo unspecified),1.15,8.2%,8.4,-1.5,-21.1,2.1%
Cn1c(=O)c2c(nc3sc4ccccc4c(=O)n32)n(C)c1=O,19.2,-9.05%,-7.4,16.6,-30.9,13.8%
O=C(O)CCNC(=O)c1ccccc1O,-41.5,-8.5%,-17.1,-53.8,-18.1,-56.8%
C[CH2][Ge]([CH2]C)([CH2]C)[O]C(=O)CCC(=O)[O][Ge]([CH2]C)([CH2]C)[CH2]C,-2.1,-2.9%,-3.7,-66.7,-0.45,14.7%
CCOc1cc(N)nc(N)n1,13.1,-10.3%,7.15,5.9,5.65,-7.75%
S=C(Nc1ccccc1)Nc1ccccn1,10.1,-29.6%,4.05,-30.8,-4.35,4.25%
Cc1cc(Br)cc(Cl)c1O,-22.1,-7.9%,6.55,-11.2,-30.2,-12.4%
CC(=O)CC(=O)NCCCN1CCCCCC1,-1.1,-20.1%,-9.45,-1.05,-11.2,-4.35%
NC(=O)c1ncn2c(=O)n(CCl)nnc12,57.4,81.6% (active),29.6,45.5,57.5,83.5% (active)
CC12CCC3C(CC=C4CC(O)CCC43C)C1CCC(=O)N2 (stereo unspecified),5.2,-3.55%,-10.2,7.95,-10.2,-1%
CCOC(=O)/C=C/C1(CCOC(C)=O)CCCCC1,12.8,-27.8%,-2.9,21,-4,14.9%
CC(=O)Nc1cccc2[nH]c(=O)c3ccccc3c12,3.4,-6.4%,-5.8,-19.3,-16.9,4.55%
